This is a sample that favours compounds with a hit; in the whole collection about 1.1% have one here.
RXFP1 antagonist – qHTS Assay for Antagonists of the Relaxin Receptor RXFP1 | activity change, negative = inhibition, % at 57.5 µM | AID 1259400, 2018 | hit rate 0.59% among 350,000 | HEK293-RXFP1, relaxin-stimulated cAMP HTRF, 30 min; active compounds read low;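 active means activity change of -60% or lower, but not beyond a set lower limit; inconclusive means change between -60% and -40%, or beyond the set limit; inactive means change above -40%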
S-ASM inh – Inhibitors of Secretory Acid Sphingomyelinase (S-ASM): qHTS; hit rate 0.006% among 340,000; AID 504937, 2011; placental ASM, HMU-PC fluorogenic substrate, 60 min; Sphingomyelin phosphodiesterase (Homo sapiens), P17405; Potency, µM (highest dose often 57.5 µM), hits mostly inhibitors
Target sequence (P17405 47-631 limits assumed): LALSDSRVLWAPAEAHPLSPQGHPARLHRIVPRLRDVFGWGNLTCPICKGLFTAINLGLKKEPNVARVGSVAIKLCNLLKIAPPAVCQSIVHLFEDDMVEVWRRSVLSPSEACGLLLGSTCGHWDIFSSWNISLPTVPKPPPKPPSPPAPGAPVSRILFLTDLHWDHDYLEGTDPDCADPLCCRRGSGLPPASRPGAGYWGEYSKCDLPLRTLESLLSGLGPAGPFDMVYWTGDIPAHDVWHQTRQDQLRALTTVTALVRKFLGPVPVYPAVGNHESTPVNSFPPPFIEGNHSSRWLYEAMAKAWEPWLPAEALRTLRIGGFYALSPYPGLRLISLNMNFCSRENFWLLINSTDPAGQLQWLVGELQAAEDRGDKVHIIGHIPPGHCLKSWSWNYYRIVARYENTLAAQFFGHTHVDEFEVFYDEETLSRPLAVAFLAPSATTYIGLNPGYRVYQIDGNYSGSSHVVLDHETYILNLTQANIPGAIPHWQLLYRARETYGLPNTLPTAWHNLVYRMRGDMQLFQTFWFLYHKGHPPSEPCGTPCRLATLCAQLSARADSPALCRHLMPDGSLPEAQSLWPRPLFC
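Fluorogenic HMU-PC substrate (9 uM final) is turned over by placental ASM in 60 min at 37 C after a 10 min compound preincubation. Reaction ended by alkaline stop (pH 10), with fluorescence read at 386/447 nm.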
gsp antagonist – qHTS for Antagonists of gsp, the Etiologic Mutation Responsible for Fibrous Dysplasia/McCune-Albright Syndrome: qHTS; gsp-mutant cells, cAMP HTRF, 30 min; Potency, µM (series often up to 76.9 µM), actives largely listed as inhibitors; hit rate 0.4% among 340,000; AID 624288, 2012; calls by dose curve; cell line not stated here;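 further: intracellular cAMP measured with PDE inhibitor Ro 20-1724 present during compound exposure; nearly all actives have a fitted effect of over 65% in size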
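Cells, 2000/well, grown 16–24 h in DMEM 10% FBS with 0.5 mg/ml G418, then compounds plus […] (300 uM addition stock), 30 min at 37C. cAMP read by HTRF (cAMP-d2 and anti-cAMP antibody-K in lysis buffer) after 30 min RT.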
Integrin act MD – qHTS for Activators of Integrin-Mediated Alleviation for Muscular Dystrophy | Potency, µM (top dose mostly 38.3 µM), most hits filed as activators | hit rate 0.064% among 350,000 | AID 624291, 2012 | alpha7betagal myoblasts, beta-gal FDG fluorescence, 48 h; further: nearly all actives have a fitted effect of over 60% in size
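Alpha7betagal+/- myoblasts (passage 13) were plated 16-24 hr, then exposed to compounds (1:260 dilution of DMSO stock) for 48 hours at 37C. After MPER lysis, β-galactosidase reporter activity was read as FDG fluorescence (ex 480/em 540) after 30 minutes.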
gsp agonist – qHTS for Agonist of gsp, the Etiologic Mutation Responsible for Fibrous Dysplasia/McCune-Albright Syndrome: qHTS; gsp mutant cells, cAMP HTRF, 30 min; Potency, µM (doses to about 76.9 µM), actives largely listed as activators; hit rate 0.13% among 340,000; AID 624287, 2012; active means well fitted activation curve with a large enough effect; inconclusive means small, poorly fitted or top-dose-only effect, or another doubt; inactive means no such curve, though single readings can be large or run the other way; cell line not stated here;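 further: phosphodiesterase inhibitor Ro 20-1724 added with compounds to block cAMP breakdown; nearly all actives have a fitted effect of over 60% in size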
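Cells stably selected in G418 were plated at 2000/well, grown 16-24 hr, then given compounds in DMSO with the PDE inhibitor […] (300 uM solution added) for 30 min at 37C; cAMP was read by HTRF.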
RXFP1 ag – qHTS Assay for Agonists of the Relaxin Receptor RXFP1; HEK293T-RXFP1 cAMP TR-FRET, 30 min; response scale: percent of porcine relaxin response, buffer zero; Potency, µM (highest dose often 57.5 µM), usual class: activators; hit rate 0.3% among 370,000; further: nearly all actives have a fitted effect of over 60% in size
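HEK293 cells stably expressing RXFP1, treated 30 min at 37C with compounds plus PDE4 inhibitor Ro 20174; cAMP measured by HTRF TR-FRET. Normalized to buffer and 29 nM porcine relaxin; EC50 by Hill fit.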
Numbers stand for hits; [ ] = another dose, or the depositor's remark. Unless noted, the call rests on the fitted dose curve; in most records, active means well fitted curve in the direction sought with a large enough effect; inconclusive means small, poorly fitted or top-dose-only effect, or another doubt; inactive means no such curve, though single readings can be large; an effect the other way counts as inactive or inconclusive.

Results for Cc1ccc(C(=O)/C=C/C(=O)c2ccc(C)cc2)cc1 ?
RXFP1 antagonist: -66.5; S-ASM inh: inactive; gsp antagonist: inactive; Integrin act MD: inactive; gsp agonist: inactive[15.4 µM]; RXFP1 ag: inactive

How did COc1ccc(N2C(=O)c3ccccc3C2=O)cc1 do in these assays?
RXFP1 antagonist: inactive; S-ASM inh: inactive; gsp antagonist: inactive; Integrin act MD: inactive; gsp agonist: inactive[15.4 µM]; RXFP1 ag: inactive

What do the screens show for `CN(C)C(=S)Nc1cccc(C(F)(F)F)c1`?
RXFP1 antagonist: inactive; S-ASM inh: inactive; gsp antagonist: inactive; Integrin act MD: 10µM; gsp agonist: inactive; RXFP1 ag: inactive

Results for CC(C)c1nc(N2CCOCC2)c(C#N)c2c1CCC2 ?
RXFP1 antagonist: inactive; S-ASM inh: inactive; gsp antagonist: 35µM; Integrin act MD: inactive; gsp agonist: inactive; RXFP1 ag: inactive

How did Cc1cc(C)c(O)c(-c2cc(C(=O)Nc3ccc(S(=O)(=O)N4CCOCC4)cc3)[nH]n2)c1 do in these assays?
RXFP1 antagonist: inactive; S-ASM inh: inconclusive; gsp antagonist: 28µM; Integrin act MD: inactive; gsp agonist: inactive; RXFP1 ag: inactive

What do the screens show for `COc1cccc2cc(C(=O)Nc3ccc(F)cc3)c(=Nc3ccc(C(=O)O)cc3)oc12`?
RXFP1 antagonist: inactive; S-ASM inh: inactive; gsp antagonist: 11.2µM; Integrin act MD: inactive; gsp agonist: inactive; RXFP1 ag: inactive

How did O=S(=O)(c1ccc2[nH]c3c(c2c1)CCCCC3)N1CCN(c2ccccc2)CC1 do in these assays?
RXFP1 antagonist: inactive; RXFP1 ag: inactive

How did Cc1nc(N2CCN(c3ccccn3)CC2)c2c(C)c(C(=O)Nc3ccc(F)cc3F)sc2n1 do in these assays?
RXFP1 antagonist: inactive; S-ASM inh: inactive; gsp antagonist: inactive; Integrin act MD: inactive; gsp agonist: inactive[15.4 µM]; RXFP1 ag: inactive

What do the screens show for `CC(CNC(=O)CCCn1c(=O)c2cccn2c2ccccc21)c1ccccc1` (centres undefined)?
RXFP1 antagonist: -78; RXFP1 ag: inactive

How did CN1C(=O)C(N=Nc2ccc([N+](=O)[O-])cc2)SC1=S (centres undefined) do in these assays?
RXFP1 antagonist: inactive; S-ASM inh: inactive; gsp antagonist: 32µM; Integrin act MD: inactive; gsp agonist: inconclusive

Results for COc1ccccc1NS(=O)(=O)c1cc(NC(=O)c2[nH]c(C)c(C(C)=O)c2C)ccc1N1CCOCC1 ?
RXFP1 antagonist: inactive; S-ASM inh: inconclusive; gsp antagonist: inactive; Integrin act MD: inactive; gsp agonist: inactive; RXFP1 ag: inactive

Results for O=C(NCc1ccccc1F)C(=O)NCC(c1ccco1)S(=O)(=O)c1cccs1 (centres undefined) ?
RXFP1 antagonist: inactive; RXFP1 ag: inactive

What do the screens show for `CCOC(=O)N1CCN(CC(=O)c2ccc(O)cc2O)CC1`?
RXFP1 antagonist: inactive; S-ASM inh: inactive; gsp antagonist: 11.2µM; Integrin act MD: inactive; gsp agonist: inactive; RXFP1 ag: inactive

What do the screens show for `Cc1ccc(N2C(=O)N3[C@H](c4cccc(C)c4)[C@@H]4C(=O)N(Cc5ccccc5)C(=O)[C@@H]4[C@]3(C)C2=O)cc1`?
S-ASM inh: inactive; gsp antagonist: inactive; Integrin act MD: inactive; gsp agonist: inactive; RXFP1 ag: inactive

What do the screens show for `CC(=O)N1CCCC1c1nc2ccccc2n1Cc1c(F)cccc1Cl` (centres undefined)?
RXFP1 ag: inactive

What do the screens show for `COC(=O)c1ccccc1NC(=O)c1cc[n+]([O-])cc1`?
RXFP1 antagonist: inactive; S-ASM inh: inactive; gsp antagonist: inactive; Integrin act MD: 3.98µM; gsp agonist: inactive; RXFP1 ag: inactive

How did COc1ccc(C(C)=O)cc1Cn1cnc2c(cnn2C)c1=O do in these assays?
RXFP1 antagonist: inactive; S-ASM inh: inactive; gsp antagonist: inactive; Integrin act MD: inactive; gsp agonist: inconclusive; RXFP1 ag: 13µM

What do the screens show for `COc1nc(N(C)C)nc(N(OC)S(=O)(=O)c2ccccc2Cl)n1`?
RXFP1 antagonist: inactive; S-ASM inh: inactive; gsp antagonist: inactive; Integrin act MD: inactive; gsp agonist: inactive; RXFP1 ag: inactive

Results for COc1cc(C(=O)N/N=C/c2ccc(OC(=O)c3ccccc3Cl)cc2)ccc1O ?
RXFP1 antagonist: -91.4; S-ASM inh: inactive; gsp antagonist: inactive; Integrin act MD: inactive; gsp agonist: inactive; RXFP1 ag: inactive

What do the screens show for `COc1cccc(N2CCN(c3ncnc4c3[nH]c3ccc(F)cc34)CC2C)c1` (centres undefined)?
RXFP1 antagonist: -69.1; S-ASM inh: inactive; gsp antagonist: 3.55µM; Integrin act MD: inactive; gsp agonist: inactive; RXFP1 ag: inactive

What do the screens show for `CC(C)c1nnc(NC(=O)CCC(=O)N2CCN(c3ccc(Cl)cc3)CC2)s1`?
RXFP1 antagonist: -66.6; S-ASM inh: inactive; gsp antagonist: inactive; Integrin act MD: inconclusive; gsp agonist: inconclusive; RXFP1 ag: inactive

What do the screens show for `COc1ccc(S(=O)(=O)Nc2cccc(S(=O)(=O)N3CCCCCC3)c2)cc1`?
RXFP1 antagonist: inactive; S-ASM inh: inactive; gsp antagonist: inactive; Integrin act MD: inactive; gsp agonist: inactive; RXFP1 ag: inactive

How did Cc1ccc(C(=O)NCC2CCCN2S(=O)(=O)c2cccs2)cc1C (centres undefined) do in these assays?
RXFP1 antagonist: inactive; S-ASM inh: inactive; gsp antagonist: inactive; Integrin act MD: inactive; gsp agonist: inactive; RXFP1 ag: inactive

How did COc1ccc(Cl)cc1C(=O)Nc1ccc(NC(C)=O)cc1 do in these assays?
RXFP1 antagonist: inactive; S-ASM inh: inactive; gsp antagonist: 35µM; Integrin act MD: inactive; gsp agonist: inactive; RXFP1 ag: inactive

What do the screens show for `CCCNc1nc(Nc2ccc(C)cc2)nc(N2CCCC2)n1`?
RXFP1 antagonist: inactive; S-ASM inh: inactive; gsp antagonist: 32µM; Integrin act MD: inactive; gsp agonist: inactive; RXFP1 ag: inactive

How did Cc1cc(Cl)ccc1OC(C)C(=O)Nc1ccc(S(=O)(=O)N2CCOCC2)cc1 (centres undefined) do in these assays?
RXFP1 antagonist: inactive; S-ASM inh: inactive; gsp antagonist: inactive; Integrin act MD: inactive; gsp agonist: inactive

What do the screens show for `CCC1CN(C(=O)Nc2cccc3c2CCCC3)c2cc(C)ccc2O1` (centres undefined)?
RXFP1 antagonist: -73; RXFP1 ag: inactive

Results for Cc1ccc(-c2nnc(N3CCN(c4ccccn4)CC3)c3ccccc23)cc1 ?
RXFP1 antagonist: inconclusive; S-ASM inh: inactive; gsp antagonist: 40µM; Integrin act MD: inactive; gsp agonist: inactive[15.4 µM]; RXFP1 ag: inactive

Bioassay records from PubChem.
